Laboratory results reported in PubChem BioAssay (NCI).
About 83,000 compounds went through this panel and 20% of them were active in at least one assay; those are over-represented in the sample as a whole.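 96-well plates, one dose, 48 hours. Percent growth reported; active if below 10.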 The source made the active and inactive calls.

Test system: HS 578T breast
Assay: NCI-60 one-dose screen, 48 h (100 = growth as untreated, 0 = no growth, -100 = all killed)
Conditions: 10 µM unless noted
Procedure: Growth inhibition of the HS 578T human tumor cell line is measured as a screen for anti-cancer activity. Cells are grown in 96 well plates and exposed to the test compound for 48 hours. Compounds are tested at a single concentration, which is 10^-5 M for most compounds. The reported endpoint is percent growth (GI% or GIPRCNT), where numbers from 0 - 100% represent growth inhibition, and numbers from -100% - 0 represent cell death. For example, a value of 40 represents 60% growth inhibition. A value of 0 means no net growth occurred over the course of the experiment. A value of -40 indicates 40% of cells at the beginning of the experiment died by the end of the experiment. A value of -100 means all cells are dead at the end of the experiment.
NCI-60 Human Tumor Cell Lines Screen was performed using the standard one-dose NCI protocol, which is described in more detail at https://dtp.cancer.gov/discovery_development/nci-60/default.htm.
Compounds with GIPRCNT values below 10 were considered active. Activity score was based on GIPRCNT using the following formula: […]
Score is 0 for GIPRCNT values of 100 or above, 50 for GIPRCNT values of 0, and 100 for GIPRCNT values of -100.

| Compound | growth |
| --- | --- |
| O=C1OCC2=C1C(c1ccncc1)c1cc3c(cc1N2CCO)OCO3 (stereo not given) | 87% (inactive) |
| Cc1ccc(-c2onc3c(=O)[nH]nc(-c4ccccc4)c23)cc1 | 16.7% (inactive) |
| COc1ccc(-c2nc3cc(C(=O)Nc4cc(OC)c(OC)c(OC)c4)ccc3n2C2CCCCC2)cc1 | 81.9% (inactive) |
| COc1cc(/C=C/C(=O)Nc2cccnc2Nc2ccc(F)cc2)cc(OC)c1OC | 99.4% (inactive) |
| C#CC(F)(F)[C@]1(O)CC[C@H]2[C@@H]3CCC4=CC(=O)CCC4=C3[C@@H](c3ccc(C4CC4)cc3)C[C@@]21C | 33.4% (inactive) |
| c1csc(C2=NN3C(C2)c2ccccc2OC3c2ccncc2)c1 (stereo not given) | 87.2% (inactive) |
| CCOC(=O)n1cc(-c2nonc2-c2cn(C)c3ncccc23)c2cc(F)ccc21 | 79.4% (inactive) |
| COc1cc2c(cc1OC)C(Sc1ccc(SC)cc1)c1c(nc(N)c(C#N)c1N)O2 (stereo not given) | 4.87% (active) |
| OCC(O)c1nc2ccc3[nH]ncc3c2c2c1CCCC2 (stereo not given) | -10.5% (active) |
| COc1cc(-c2nc(C(=O)NCC(=O)NO)nn2-c2ccc(Cl)cc2)cc(OC)c1OC | 85.6% (inactive) |
| Cn1cccc1-c1nc2c3c(ccc2[nH]1)C(=O)c1ccccc1C3=O | 115% (inactive) |
| COc1cc(-c2nn(-c3ccc(Br)cc3)cc2C(=O)O)ccc1O | 101% (inactive) |
| Nc1n[nH]c2ccc([C@@H]3Nc4ccc5cn[nH]c5c4[C@H]4C5CCC(C5)[C@@H]34)cc12 (stereo not given in full) | 21.2% (inactive) |
| CCNC(=O)Oc1ccc(/C(=C(\C)c2ccc(Cl)cc2)c2ccc(OCCN3CCCCC3)cc2)cc1 | 55.9% (inactive) |
| CC1=C[C@H]2c3c(c(O)c(O)c4oc5c(C)cccc5c(=O)c34)[C@H](c3cc(O)c(O)c4oc5c(C)cccc5c(=O)c34)[C@H]2C(C)(C)C1 | -6.09% (active) |
| Cc1ccc(C2Oc3ccccc3C3CC(c4cccs4)=NN32)cc1 (stereo not given) | 86.7% (inactive) |
| Fc1ccc2[nH]cc(SSc3c[nH]c4ccc(F)cc34)c2c1 | -29.2% (active) |
| Cc1cc(N[C@@H]2CCC[C@H](Nc3ccnc4cc(Cl)ccc34)C2)nc(N2CCCCCC2)n1 | -46.8% (active) |
| CCOC(=O)c1c(C(=O)OCC)c2cc(-c3ccn4c(C(=O)c5ccccc5)c(C(=O)OCC)c(C(=O)OCC)c4c3)ccn2c1C(=O)c1ccccc1 | 80.7% (inactive) |
| COc1cccc(/C=C2\Oc3cc(OCCN4CCCC4)ccc3C2=O)c1 | 91.8% (inactive) |

| Compound | growth |
| --- | --- |
| Cc1cc(N2CCCCC2)nc(NC2CCCC(Nc3ccnc4cc(Cl)ccc34)C2)n1 (stereo not given) | -48.6% (active) |
| COc1ccc(Nc2cc(C)nc(N3CCN(c4ccnc5cc(Cl)ccc45)CC3)n2)cc1 | 71.1% (inactive) |
| CN1CCN(CCCOc2cccc3nc(Nc4cc(Cl)cc(Cl)c4)ccc23)CC1 | 37.5% (inactive) |
| CC/C=C\C[C@H]1C/C=C2/C(=O)C=C[C@H]2C/C=C\CCCC(=O)O1 | 54.2% (inactive) |
| N#Cc1c(-c2ccc(Cl)cc2)nc(N=Nc2c(O)[nH]c3ccc(Cl)cc23)nc1N1CCOCC1 | 94% (inactive) |
| Cc1ccc(/C=C2\SC(=S)N(CC(=O)NCCCN3CCOCC3)C2=O)cc1 | 87.4% (inactive) |
| Cc1cc(NS(=O)(=O)c2ccc(-c3cnc(C4CC4)o3)cc2)ccc1Cl | 11.9% (inactive) |
| COc1ccc(/C=C2\Oc3cc(OCCCCN4CCCC4)ccc3C2=O)cc1 | 90.9% (inactive) |
| CSc1ccc(SC2c3ccc(C)cc3Oc3nc(N)c(C#N)c(N)c32)cc1 (stereo not given) | -8.07% (active) |
| O=c1ccccc(-c2ccc(Br)cc2)c1O | 51.8% (inactive) |
| COc1ccc(/C=C/c2nc3ccccc3nc2/C=C/c2ccc(OC)cc2)cc1 | 90.8% (inactive) |
| O=C(CCCCC(=O)N/N=C\c1ccccc1O)N/N=C\c1ccccc1O | 71% (inactive) |
| FC(F)(F)Oc1ccc2nc3nc4ccc[nH]c4cc3c2c1 | 56.7% (inactive) |
| COc1ccc2cc(-c3nn(-c4ccc(C(=O)O)cc4)cc3CO)ccc2c1 | 97.3% (inactive) |
| CCCCn1c(-c2ccc(C(=O)O/N=C(\N)c3ccc4c(c3)OCO4)cc2)nc(-c2ccccc2)c1-c1ccccc1 | 41.1% (inactive) |
| O=C1c2cc3c(cc2-c2c1c1ccc(F)cc1c(=O)n2C[C@H](O)[C@H](O)[C@H](O)CO)OCO3 | -8.24% (active) |
| CCOc1ccc(C(C)=O)cc1NC(=O)c1cccc(-c2nnn(CC)n2)c1 | 25.4% (inactive) |
| CCCOc1cc2ccccc2cc1C(=O)Nc1nc(NC)c2c(ccc3nccc32)[nH]1 | -56.3% (active) |
| C=CC(=O)Nc1cccc(Nc2nc(SC)nc(-c3cccc([N+](=O)[O-])c3)c2C#N)c1 | 53.7% (inactive) |
| CC(=O)Oc1ccc(Cl)cc1CN(C(C)=O)C1CCCCC1 | 104% (inactive) |
